# From PubChem BioAssay (Tox21)
# Records with an inconclusive call do not appear. A call without a number means that no potency is given here. The source made the active and inactive calls. Unless noted, the call rests on the fitted dose curve; in most records, active means well fitted curve in the direction sought with a large enough effect in the repeat runs; inconclusive means weak or mixed curves; inactive means no such curve, though single readings can be large; an effect the other way counts as inactive or inconclusive.
# Key:
# [1] = biological target: Estrogen receptor beta (Homo sapiens) (UniProt Q92731); test: qHTS assay to identify small molecule antagonists of the estrogen receptor beta (ER-beta) signaling pathway (AID 1259378; active means well fitted inhibition curve with a large enough effect in the signal ratio in the repeat runs, not every such curve was filed as active; the % refers to the signal ratio)
# Chain of Estrogen receptor beta (Homo sapiens) (Q92731 whole entry, looked up): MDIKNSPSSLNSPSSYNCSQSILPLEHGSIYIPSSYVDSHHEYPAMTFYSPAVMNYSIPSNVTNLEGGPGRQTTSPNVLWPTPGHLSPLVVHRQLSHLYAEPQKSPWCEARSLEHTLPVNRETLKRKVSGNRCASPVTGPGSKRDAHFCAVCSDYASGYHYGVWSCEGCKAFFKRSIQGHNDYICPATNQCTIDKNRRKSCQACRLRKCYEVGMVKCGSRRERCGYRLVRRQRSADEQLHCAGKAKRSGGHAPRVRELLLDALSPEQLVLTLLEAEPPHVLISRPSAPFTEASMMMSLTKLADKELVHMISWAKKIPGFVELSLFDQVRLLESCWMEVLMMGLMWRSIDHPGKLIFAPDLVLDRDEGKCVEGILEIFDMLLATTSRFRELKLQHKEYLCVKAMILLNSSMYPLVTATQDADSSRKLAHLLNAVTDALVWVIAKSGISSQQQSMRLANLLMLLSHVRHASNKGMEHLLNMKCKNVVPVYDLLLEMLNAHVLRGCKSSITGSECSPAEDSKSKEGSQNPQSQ
# In short: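 ER-beta-UAS-bla HEK293T (GripTite) cells in 2% charcoal-stripped FBS medium were preincubated 6 hr at 37C, dosed with compound, then stimulated with 1 nM E2 (final) for 16 hr; beta-lactamase reporter read by B/G FRET fluorescence after 2 hr substrate loading.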
# [2] = qHTS assay to identify small molecule agonists of the estrogen receptor beta (ER-beta) signaling pathway - cell viability counter screen (AID 1259380); further: nearly all actives have a fitted effect of over 30% in size; further: potency means the concentration at half of the fitted maximal effect
# In short: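 In this qHTS counter screen, HEK293T cells carrying an ER-beta/UAS beta-lactamase reporter, grown in 2% charcoal-stripped FBS, received compound for 16 hr; ATP-based CellTiter-Glo luminescence was then read after 30 min at room temperature.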
# [3] = qHTS assay to identify small molecule agonists or antagonists of the thyroid stimulating hormone receptor (TSHR) signaling pathway - wild type cell line counter screen (AID 1259384; calls by dose curve)
# In short: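 Wild-type HEK293 cells were plated 18 h at 37 C/5% CO2, pin-dosed with compound plus Ro20-1724 medium, held 30 min at room temperature, then given cAMP-d2 and anti-cAMP-cryptate; fluorescence was read after 1 h. Fifteen concentrations, triplicate.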
# [4] = biological target: Thyrotropin receptor (Homo sapiens) (UniProt P16473); test: qHTS assay to identify small molecule antagonists of the thyroid stimulating hormone receptor (TSHR) signaling pathway (AID 1259385; calls by dose curve; further: nearly all actives have a fitted effect of over 20% in size)
# Chain of Thyrotropin receptor (Homo sapiens) (P16473 whole entry, looked up): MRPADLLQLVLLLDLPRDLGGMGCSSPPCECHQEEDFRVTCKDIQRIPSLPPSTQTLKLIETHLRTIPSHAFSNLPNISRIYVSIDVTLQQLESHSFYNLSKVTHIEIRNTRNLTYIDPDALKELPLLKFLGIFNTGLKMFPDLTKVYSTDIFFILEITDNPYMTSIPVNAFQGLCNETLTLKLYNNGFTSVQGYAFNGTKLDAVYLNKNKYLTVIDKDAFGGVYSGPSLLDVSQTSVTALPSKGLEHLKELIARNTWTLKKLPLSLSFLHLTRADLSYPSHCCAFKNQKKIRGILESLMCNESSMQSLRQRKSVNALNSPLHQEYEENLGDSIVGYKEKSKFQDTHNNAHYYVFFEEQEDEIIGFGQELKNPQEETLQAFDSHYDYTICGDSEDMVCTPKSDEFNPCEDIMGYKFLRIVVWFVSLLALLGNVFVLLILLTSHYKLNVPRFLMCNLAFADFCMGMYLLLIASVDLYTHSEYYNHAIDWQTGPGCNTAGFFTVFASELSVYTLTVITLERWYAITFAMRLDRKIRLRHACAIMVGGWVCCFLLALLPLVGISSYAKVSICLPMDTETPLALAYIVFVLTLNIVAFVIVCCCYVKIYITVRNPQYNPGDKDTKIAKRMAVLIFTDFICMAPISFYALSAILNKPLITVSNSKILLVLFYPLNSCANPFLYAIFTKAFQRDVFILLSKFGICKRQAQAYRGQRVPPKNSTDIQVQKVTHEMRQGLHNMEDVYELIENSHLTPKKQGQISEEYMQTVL
# In short: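 TSHR-HEK293 cells were plated and held 18 h at 37C/5% CO2, then given compound plus Ro20-1724 and stimulated with TSH at 1.5 ng/mL final. After 30 min at room temperature, cAMP was detected with cAMP-d2/anti-cAMP-cryptate (1 h) by fluorescence.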
# [5] = biological target: Progesterone receptor (Homo sapiens) (UniProt P06401); test: qHTS assay to identify small molecule agonists of the progesterone receptor (PR) signaling pathway (AID 1346784; calls by dose curve; further: nearly all actives have a fitted effect of over 30% in size)
# Chain of Progesterone receptor (Homo sapiens) (P06401 whole entry, looked up): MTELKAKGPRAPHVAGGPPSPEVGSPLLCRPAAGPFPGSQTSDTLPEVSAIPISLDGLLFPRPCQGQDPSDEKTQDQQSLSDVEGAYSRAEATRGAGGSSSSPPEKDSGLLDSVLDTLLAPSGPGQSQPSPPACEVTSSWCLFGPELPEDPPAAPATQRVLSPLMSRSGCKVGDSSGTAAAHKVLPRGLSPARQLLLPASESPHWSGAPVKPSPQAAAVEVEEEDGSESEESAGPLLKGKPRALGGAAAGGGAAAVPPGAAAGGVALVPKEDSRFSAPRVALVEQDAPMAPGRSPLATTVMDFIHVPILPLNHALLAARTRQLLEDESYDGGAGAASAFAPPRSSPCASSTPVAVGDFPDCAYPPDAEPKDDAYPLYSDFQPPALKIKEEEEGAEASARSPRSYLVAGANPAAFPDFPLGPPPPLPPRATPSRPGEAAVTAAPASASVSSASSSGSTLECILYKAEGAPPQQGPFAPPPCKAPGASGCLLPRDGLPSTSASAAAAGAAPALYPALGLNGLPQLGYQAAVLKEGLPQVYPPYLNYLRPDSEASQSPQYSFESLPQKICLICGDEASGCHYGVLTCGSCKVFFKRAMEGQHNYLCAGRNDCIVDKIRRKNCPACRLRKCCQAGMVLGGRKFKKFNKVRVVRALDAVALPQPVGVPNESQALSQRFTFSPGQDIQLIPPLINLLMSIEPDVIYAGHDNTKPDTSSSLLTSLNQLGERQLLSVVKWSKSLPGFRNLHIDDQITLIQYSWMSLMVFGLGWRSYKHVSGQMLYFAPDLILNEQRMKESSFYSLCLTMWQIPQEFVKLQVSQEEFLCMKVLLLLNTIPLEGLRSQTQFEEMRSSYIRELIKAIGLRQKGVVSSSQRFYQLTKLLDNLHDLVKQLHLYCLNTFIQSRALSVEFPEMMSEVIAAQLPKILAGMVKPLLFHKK
# In short: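 Beta-lactamase reporter read-out: after 16 hr compound treatment at 37C and a further 2 hr at room temperature with LiveBLAzer B/G FRET substrate, fluorescence was measured in PR-UAS-bla HEK 293T cells grown in 2% charcoal-stripped serum.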
# [6] = biological target: Progesterone receptor (Homo sapiens) (UniProt P06401); test: qHTS assay to identify small molecule antagonists of the progesterone receptor (PR) signaling pathway (AID 1346795; active means well fitted inhibition curve with a large enough effect in the signal ratio in the repeat runs, not every such curve was filed as active; the % refers to the signal ratio)
# In short: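 Read-out is fluorescence from the LiveBLAzer B/G FRET substrate, cleaved by a UAS-controlled beta-lactamase in PR-UAS-bla HEK293T cells after 16 hr exposure to compound plus 1 nM promegestone (final), followed by 2 hr at room temperature.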
# [7] = qHTS assay to identify small molecule antagonists of the TGF-beta/Smad signaling pathway - cell viability counter screen (AID 1346824); further: nearly all actives have a fitted effect of over 50% in size
# In short: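 SBE-bla HEK 293T cells were plated overnight at 37 C, then given compounds in DMSO plus TGF-beta1 (added as 0.25 ng/mL solution) for 5 hr. After the bla read, CellTiter-Glo was added to the same wells and luminescence read after 30 min at room temperature.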
# [8] = qHTS assay to identify small molecule agonists of the TGF-beta/Smad signaling pathway - cell viability counter screen (AID 1346829); further: top concentration of the series differs between compounds; nearly all actives have a fitted effect of over 45% in size
# In short: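 In parallel with the Smad reporter read, viability of HEK 293T cells stably carrying SBE-bla is quantified by ATP luminescence following 5 hr compound treatment.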
# [9] = qHTS assay to identify small molecule agonists of the TGF-beta/Smad signaling pathway (AID 1346859; active means well fitted activation curve with a large enough effect in the signal ratio in the repeat runs, not every such curve was filed as active; the % refers to the signal ratio; further: series mostly up to about 77 µM)
# In short: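 SBE-bla HEK 293T, 4,000 cells/well, plated o/n; cpd in DMSO, 5 hr, 37 C/5% CO2; B/G FRET substrate 2 hr RT; ex 405, em 460/530 nm.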
# [10] = biological target: Thyrotropin-releasing hormone receptor (Homo sapiens) (UniProt P34981); test: qHTS assay to identify small molecule antagonists of the thyrotropin-releasing hormone receptor (TRHR) signaling pathway (AID 1346877; active means well fitted inhibition curve with a large enough effect in the repeat runs, not every such curve was filed as active; further: series mostly up to about 51 µM)
# Chain of Thyrotropin-releasing hormone receptor (Homo sapiens) (P34981 whole entry, looked up): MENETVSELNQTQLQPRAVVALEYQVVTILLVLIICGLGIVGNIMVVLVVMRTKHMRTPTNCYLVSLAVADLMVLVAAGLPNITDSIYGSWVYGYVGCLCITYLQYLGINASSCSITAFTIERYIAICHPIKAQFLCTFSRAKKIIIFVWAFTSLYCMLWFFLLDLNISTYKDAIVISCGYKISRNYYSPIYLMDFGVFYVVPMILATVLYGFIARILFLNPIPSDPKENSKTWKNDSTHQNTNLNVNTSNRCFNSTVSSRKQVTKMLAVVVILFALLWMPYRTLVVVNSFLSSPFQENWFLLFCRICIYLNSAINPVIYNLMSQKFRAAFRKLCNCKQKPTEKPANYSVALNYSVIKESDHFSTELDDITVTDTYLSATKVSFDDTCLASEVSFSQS
# In short: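 Human TRHR in HEK293 cells; inhibition of the intracellular calcium rise triggered by 1 nM TRH was followed by fluorescence over 3 min. Compounds were run at 15 concentrations, three replicates each.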
# [11] = qHTS assay to identify small molecule agonists of the androgen receptor (AR) signaling pathway in the presence of an antagonist - cell viability counter screen (AID 1259379);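 further: MDA-kb2 human breast cancer cells carrying an MMTV luciferase reporter; series mostly up to about 92 µM; nearly all actives have a fitted effect of over 25% in size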
# In short: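 Counter screen for cell viability run in parallel with the AR agonist-mode luciferase assay. MDA-kb2 cells were co-treated with nilutamide (3.0uM final) and compounds, then incubated 16 hr at 37C, and CellTiter-Fluor fluorescence was measured.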
# [12] = qHTS assay to identify small molecule antagonists of the estrogen receptor beta (ER-beta) signaling pathway - cell viability counter screen (AID 1259382); further: series mostly up to about 92 µM; nearly all actives have a fitted effect of over 55% in size
# In short: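 HEK293T ER-beta-UAS-bla, 2% charcoal-stripped FBS; compounds + 1nM E2 16 hr 37C; CellTiter-Glo luminescence, 30 min RT.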
# [13] = qHTS assay to identify small molecule agonists of the estrogen receptor alpha (ER-alpha) signaling pathway in the presence of an antagonist - cell viability counter screen (AID 1259386);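 further: series mostly up to about 92 µM; cells exposed to compounds for 22 h at 37 °C before the viability read; nearly all actives have a fitted effect of over 30% in size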
# In short: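 Steps: 5-day stripped-FBS culture; seed and incubate 24hr; add ICI-182,780 (10.0nM final); pin 15-point compound titration; incubate 22hr at 37C; add CellTiter-Fluor at 21hr; read fluorescence.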
# [14] = qHTS assay to identify small molecule agonists of the progesterone receptor (PR) signaling pathway - cell viability counter screen (AID 1346799; calls by dose curve; further: nearly all actives have a fitted effect of over 45% in size)
# In short: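 Luminescence from CellTiter-Glo, added after the beta-lactamase FRET read in the same wells, gave cytotoxicity in PR-UAS-bla HEK293T cells treated with compounds for 16 hr at 37C.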
# [15] = biological target: Thyrotropin-releasing hormone receptor (Homo sapiens) (UniProt P34981); test: qHTS assay to identify small molecule agonists of the thyrotropin-releasing hormone receptor (TRHR) signaling pathway (AID 1346891; calls by dose curve; further: series mostly up to about 58 µM)
# In short: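 Intracellular calcium rise, read as fluorescence every second for 3 min, served as the agonist signal in dye-loaded HEK293 cells expressing TRHR; each compound ran at 15 concentrations in triplicate.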
# [16] = biological target: Estrogen receptor (Homo sapiens) (UniProt P03372); test: qHTS assay to identify small molecule agonists of the estrogen receptor alpha (ER-alpha) signaling pathway in the presence of an antagonist (AID 1259383; calls by dose curve; further: top concentration of the series differs between compounds; nearly all actives have a fitted effect of over 15% in size)
# Chain of Estrogen receptor (Homo sapiens) (P03372 whole entry, looked up): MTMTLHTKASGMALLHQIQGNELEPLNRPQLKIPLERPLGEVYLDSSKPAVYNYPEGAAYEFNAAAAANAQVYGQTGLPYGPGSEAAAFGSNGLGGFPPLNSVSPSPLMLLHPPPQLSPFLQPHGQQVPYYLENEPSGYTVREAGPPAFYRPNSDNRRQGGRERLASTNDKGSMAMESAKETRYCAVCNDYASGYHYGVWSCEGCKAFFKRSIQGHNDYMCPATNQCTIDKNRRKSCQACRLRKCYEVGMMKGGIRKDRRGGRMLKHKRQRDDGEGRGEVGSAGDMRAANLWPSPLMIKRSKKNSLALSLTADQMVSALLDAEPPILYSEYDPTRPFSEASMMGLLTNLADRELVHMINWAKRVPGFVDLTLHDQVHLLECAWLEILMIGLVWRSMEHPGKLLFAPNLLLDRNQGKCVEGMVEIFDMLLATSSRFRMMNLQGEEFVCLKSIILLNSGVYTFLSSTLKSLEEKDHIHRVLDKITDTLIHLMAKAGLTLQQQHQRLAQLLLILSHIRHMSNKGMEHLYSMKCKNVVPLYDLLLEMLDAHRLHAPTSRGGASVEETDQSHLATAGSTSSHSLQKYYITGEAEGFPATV
# In short: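 ER-alpha agonism measured under antagonist challenge: 10.0nM ICI-182,780 (final) plus compound, 15 concentrations, 22hr, VM7Luc4E2 ERE-luciferase cells. Read by luminescence.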
# [17] = qHTS assay to identify small molecule antagonists of the progesterone receptor (PR) signaling pathway - cell viability counter screen (AID 1346798);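 further: HEK293T PR-UAS-bla cells stimulated with the agonist R5020; series mostly up to about 92 µM; nearly all actives have a fitted effect of over 50% in size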
# In short: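 HEK293T PR-UAS-bla, 2% charcoal-stripped FBS; 4 hr pre-plate; cpd + R5020, 16 h 37C; LiveBLAzer read first; then CellTiter-Glo 30 min RT, luminescence.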
Compound,Potency [1],Potency [2],Potency [3],Potency [4],outcome [5],Potency [6],Potency [7],Potency [8],outcome [9],outcome [10],Potency [11],Potency [12],Potency [13],Potency [14],Potency [15],Potency [16],Potency [17]
Cc1ccc(O)c([C@H](CCN(C(C)C)C(C)C)c2ccccc2)c1,inactive,26.6 µM (active),inactive,inactive,inactive,inactive,inactive,inactive,inactive,inactive,,,,,,,
CN(C)C/C=C(/c1ccc(Br)cc1)c1cccnc1,,inactive,inactive,inactive,inactive,inactive,inactive,inactive,inactive,inactive,inactive,inactive,inactive,inactive,inactive,,
CC(=O)/C(C)=C/C1C(C)=CCCC1(C)C (stereo unspecified),,,inactive,inactive,inactive,inactive,inactive,inactive,inactive,inactive,inactive,inactive,inactive,,inactive,inactive,inactive
Cn1sccc1=O,,inactive,,inactive,inactive,,inactive,inactive,inactive,inactive,inactive,inactive,inactive,,inactive,inactive,inactive
Cn1c(=O)c2c(ncn2CC(O)CO)n(C)c1=O (stereo unspecified),,,inactive,inactive,inactive,inactive,inactive,inactive,inactive,inactive,,inactive,,,inactive,inactive,inactive
CC(Cc1cccc(C(F)(F)F)c1)NCCOC(=O)c1ccccc1 (stereo unspecified),,,inactive,inactive,inactive,inactive,inactive,inactive,inactive,,,inactive,,inactive,,,inactive
O=S1(=O)N=C(O)c2ccccc21,,inactive,inactive,inactive,inactive,inactive,inactive,inactive,inactive,inactive,inactive,inactive,inactive,inactive,inactive,,inactive
Cc1cc(CC(=O)O)c(C)n1-c1ccc(Cl)cc1,,10.6 µM (active),inactive,inactive,inactive,inactive,inactive,inactive,inactive,inactive,inactive,inactive,,inactive,inactive,,
